PubChem BioAssay AID624257 (Broad Institute, 2012)
Entries with a potency or affinity are not part of this list.

target: PglD acetyltransferase (Campylobacter jejuni) (UniProt O86157); assay: PglD acetyltransferase inhibitors, dose response, biochemical, DTNB absorbance, cherry-picked samples, set 2 (AID 624257); conditions: Purified PglD, DTNB absorbance 412 nm, CoA release; series mostly up to 19.5 µM; activity change, negative = inhibition: at the top concentration
Sequence (O86157 1-203): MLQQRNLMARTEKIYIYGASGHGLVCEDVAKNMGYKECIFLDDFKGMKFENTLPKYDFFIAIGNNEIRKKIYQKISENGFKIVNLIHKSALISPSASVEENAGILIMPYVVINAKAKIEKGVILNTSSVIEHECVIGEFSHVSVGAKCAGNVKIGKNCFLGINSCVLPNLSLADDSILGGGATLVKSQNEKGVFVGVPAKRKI

Activity change, negative = inhibition, inactive:
CCc1ccc(N=C2NC(=O)/C(=C/c3cc(Br)c(OCC(=O)O)c(OC)c3)S2)cc1 -7.94%, C=CC1=C(C(=O)O)N2C(=O)[C@@H](NC(=O)/C(=N/OCC(=O)O)c3csc(N)n3)[C@H]2SC1 -21.8%, CCn1c(SCc2nc3sc(C(=O)O)c(C)c3c(=O)[nH]2)nc2ccccc21 -38.5%
